UBC9 SUMO inh: SUMOylation inhibition | P63279 | HTRF SUMOylation assay, SAE1/SAE2 + UBC9, in vitro | inhibition, % at 35 µM | 290,000 compounds, 0.36% hits; in the data active = inhibition above about 50%, passing the limit was not always enough
NTR1 ag: activates human neurotensin receptor 1; P30989; AID 493036; activation, % at 20 µM; 330,000 compounds, 0.17% hits; NTR1-U2OS beta-arrestin-GFP spot imaging, agonist mode;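 active = activation at or above 40% of the spot to cytoplasm intensity ratio, with at least 20 cells analyzed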;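 note: 0% = DMSO without peptide and 100% = 100 nM NTR1 peptide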
Target sequence (P30989 whole entry, looked up): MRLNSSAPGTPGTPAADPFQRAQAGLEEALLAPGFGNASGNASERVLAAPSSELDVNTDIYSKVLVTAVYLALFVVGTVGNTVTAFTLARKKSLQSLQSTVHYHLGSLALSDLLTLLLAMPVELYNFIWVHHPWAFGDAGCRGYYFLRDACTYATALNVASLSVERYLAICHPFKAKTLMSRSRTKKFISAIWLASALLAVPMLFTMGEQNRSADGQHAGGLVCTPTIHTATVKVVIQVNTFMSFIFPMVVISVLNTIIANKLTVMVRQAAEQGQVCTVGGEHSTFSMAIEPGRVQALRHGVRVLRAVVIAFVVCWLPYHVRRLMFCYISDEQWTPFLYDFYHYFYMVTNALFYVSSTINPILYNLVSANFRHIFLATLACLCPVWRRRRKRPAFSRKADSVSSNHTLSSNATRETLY
ALR H2O2 inh: human ALR oxidase inhibition via reduced H2O2; P55789; purified ALR, DTT oxidation, H2O2 HRP-luminol luminescence; inhibition, % (no concentration beside the values); 290,000 compounds, 3.8% hits;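 active = mean replicate inhibition above about 79%, with every replicate also reaching it, limit read from the data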
H9c2 protect: myocardial damage modulation in H9c2 cells. H9c2 cardiomyocytes, H2O2 injury protection, ATPLite, 2 h. 360,000 compounds, 0.63% hits. protection from H2O2 cell death, % at 20 µM;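 active = compounds giving at least 50% protection of heart cells from peroxide-induced death in the single-dose screen, raw or plate-pattern-corrected value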;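 note: 0% = DMSO wells with peroxide and 100% = DMSO wells without peroxide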
An asterisk follows results filed as active. A selection: hits, their analogues and other compounds. The true share with any hit is near 3.9%.

Screening CSCC[C@H](N)C(=O)N1CCC(C(=O)N[C@@H](Cc2c[nH]c3ccccc23)C(=O)O)CC1 returned UBC9 SUMO inh 0, NTR1 ag 0, ALR H2O2 inh 21 and H9c2 protect 9.
CCc1cc(C(=O)N2CCCC(C(=O)c3ccc(Cl)cc3)C2)no1 (stereo not given) was read as UBC9 SUMO inh 12, NTR1 ag 1, ALR H2O2 inh 2 and H9c2 protect -3.
Screening Nc1nc(-c2ccc3c(c2)OCCO3)cs1 returned UBC9 SUMO inh 22, NTR1 ag 1, ALR H2O2 inh 99* and H9c2 protect -18.
Screening CCOc1cc(/C=N/Nc2nc(Nc3ccccc3)nc(N3CCCCC3)n2)ccc1OCC(=O)O returned UBC9 SUMO inh 23, NTR1 ag 0, ALR H2O2 inh 97* and H9c2 protect -2.
Screening COc1ccnc(CS(=O)c2nc3cc(OC(F)F)ccc3[nH]2)c1OC (stereo not given) returned NTR1 ag 1 and ALR H2O2 inh -10.
O=c1[nH][nH]c(C(F)(F)F)c1C=Nc1cccc(Cl)c1 was read as UBC9 SUMO inh 2, NTR1 ag 0, ALR H2O2 inh 0 and H9c2 protect 12.
Screening Oc1ccc(C2=Nn3c(nnc3-c3ccco3)SC2)cc1O returned UBC9 SUMO inh 3, NTR1 ag 0, ALR H2O2 inh 58 and H9c2 protect 69*.
`CC/C(=N/OC(=O)c1cccc(C)c1)C(=O)c1cccs1` gave UBC9 SUMO inh -1, NTR1 ag 0, ALR H2O2 inh 91* and H9c2 protect 0.
CCOC(=O)C1CCN(Cc2ccc(N(C)C)cc2)CC1 was read as UBC9 SUMO inh 5, NTR1 ag -3, ALR H2O2 inh 99* and H9c2 protect 0.
Screening C=CCn1c(NCCO)nc2sc3c(c2c1=O)CCC3 returned UBC9 SUMO inh -2, NTR1 ag 2, ALR H2O2 inh 86* and H9c2 protect 1.
Screening COc1ccc(Nc2nc(C)cc(C)c2C(N)=O)cc1 returned UBC9 SUMO inh -4, NTR1 ag 1, ALR H2O2 inh 28 and H9c2 protect 33.
Screening CC(C)(C)c1nnc2sc(SCC(=O)c3ccccc3)nn2c1=O returned UBC9 SUMO inh 10, NTR1 ag 5, ALR H2O2 inh 98* and H9c2 protect 3.
`Cc1ccc(C(=O)Nc2ccccc2N2CCCC2)cc1` gave UBC9 SUMO inh 9, NTR1 ag 0, ALR H2O2 inh 99* and H9c2 protect -6.
COc1cccc2c1NC(C(=O)O)C1CC=CC21 (stereo not given) was read as UBC9 SUMO inh 95*, NTR1 ag 4, ALR H2O2 inh 81* and H9c2 protect 4.
Cc1c(/C=N/NC(=O)CNc2ccccc2)c2ccccn2c1C(=O)c1ccc(Cl)cc1 was read as UBC9 SUMO inh 8, NTR1 ag 8, ALR H2O2 inh -2 and H9c2 protect 23.
For Cc1[nH]n(C2=NCCS2)c(=O)c1N=Nc1cccc(C(F)(F)F)c1 the results were UBC9 SUMO inh -28, NTR1 ag 10, ALR H2O2 inh 3 and H9c2 protect 62*.
Screening O=C(N/N=C(\CC(=O)c1cccs1)C(F)(F)F)c1cccnc1 returned UBC9 SUMO inh -28, NTR1 ag 0, ALR H2O2 inh 60 and H9c2 protect -4.
`Nc1ccc2sc(N)nc2c1` gave NTR1 ag 2, ALR H2O2 inh 91* and H9c2 protect 4.
For C=CCOc1ccc(/C=C2\SC(=S)N(N3CCOCC3)C2=O)cc1 the results were UBC9 SUMO inh 19, NTR1 ag 0, ALR H2O2 inh 17 and H9c2 protect -6.
`COc1ccc(NC(=O)CS(=O)(=O)Cc2nc(-c3ccc(C)cc3)oc2C)cc1` gave UBC9 SUMO inh 9, NTR1 ag 3, ALR H2O2 inh -2 and H9c2 protect -7.
Screening COc1ccc(NC(=O)CSCC(=O)Nc2cc(Cl)ccc2N2CCCC2)cc1 returned UBC9 SUMO inh -10, NTR1 ag 3, ALR H2O2 inh 99* and H9c2 protect -2.
Screening COc1cc(O)sc1C=Nc1ccc(Cl)cc1 returned UBC9 SUMO inh -2, NTR1 ag 0, ALR H2O2 inh 95* and H9c2 protect 4.
`CCOC(=O)c1cn[nH]c1NC(=S)Nc1ccc(Cl)cc1` gave UBC9 SUMO inh -24, NTR1 ag 4, ALR H2O2 inh -7 and H9c2 protect -13.
CN1CCN(C(=O)/C=C\c2ccc(Cl)cc2)CC1 was read as UBC9 SUMO inh 3, NTR1 ag -1, ALR H2O2 inh 1 and H9c2 protect 4.
Nc1ccc(NC(=O)CCN2CCOCC2)cc1 was read as UBC9 SUMO inh -5, NTR1 ag 1, ALR H2O2 inh 93* and H9c2 protect 1.
Screening CC(=O)Nc1cccc(-c2cc(NC=O)c3ncc(-c4ccc(C(C)=O)cc4)n3c2)c1 returned H9c2 protect 93*.

Screening data as filed in PubChem.
